In PubChem BioAssay (NCATS):
Unmarked numbers belong to inactive results. Calls follow the shape of the dose curve; as a rule, active = well fitted curve in the direction sought with a large enough effect; inconclusive = small, poorly fitted or top-dose-only effect, or another doubt; inactive = no such curve, though single readings can be large; an effect the other way counts as inactive or inconclusive. Inconclusive results are not listed. Non-standard residues stand in square brackets, D forms with d. Residues, ends and D or L forms follow the SMILES beside them. *: point of attachment. Sta = CC(C)C[C@H](N)[C@@H](O)CC(=O)O; Isovaleryl = CC(C)CC(=O)*

Biological target: Protein phosphatase 1D (Homo sapiens) (UniProt O15297)
Sequence (O15297 whole entry, looked up): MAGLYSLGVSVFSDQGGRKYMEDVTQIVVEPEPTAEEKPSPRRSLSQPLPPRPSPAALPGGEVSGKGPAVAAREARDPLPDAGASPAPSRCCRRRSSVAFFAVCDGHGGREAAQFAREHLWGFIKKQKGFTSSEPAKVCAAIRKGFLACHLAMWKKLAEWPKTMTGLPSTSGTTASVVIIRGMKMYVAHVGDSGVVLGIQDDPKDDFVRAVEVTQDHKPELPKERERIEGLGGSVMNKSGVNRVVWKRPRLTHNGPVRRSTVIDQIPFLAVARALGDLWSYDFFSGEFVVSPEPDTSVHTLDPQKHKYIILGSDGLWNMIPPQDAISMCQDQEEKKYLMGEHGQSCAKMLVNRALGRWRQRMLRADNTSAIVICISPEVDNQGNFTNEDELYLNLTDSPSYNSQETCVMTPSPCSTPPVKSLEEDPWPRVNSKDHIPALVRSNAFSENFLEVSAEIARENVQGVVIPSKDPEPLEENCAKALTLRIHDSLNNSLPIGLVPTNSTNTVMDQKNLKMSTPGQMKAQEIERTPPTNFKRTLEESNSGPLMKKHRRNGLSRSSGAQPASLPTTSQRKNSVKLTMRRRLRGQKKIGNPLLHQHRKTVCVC
Assay: RapidFire Mass Spectrometry qHTS Assay for Modulators of WT P53-Induced Phosphatase 1 (WIP1) (AID 1347424);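 also: amount of dephosphorylated VEPPL-S-QETFS peptide product formed by WIP1; plate controls were DMSO wells for no effect and GSK830371 inhibitor control at 10 µM for full effect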
Details: WIP1 dephosphorylation of phosphopeptide, RapidFire MS; series mostly up to 63 µM; activity change, negative = inhibition: at the top concentration
Procedure, shortened: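 10 nM WIP1 + cpd, 1 h RT; + 2 uM VEPPL-pS-QETFS, 5 min RT; stop 0.5% formic acid; labelled product standard 1 uM; RapidFire MS. Buffer 50 mM Tris pH 7.5, 30 mM MgCl2, 1 mM TCEP.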
In the case of `Cc1cc(=O)oc2cc(O)ccc12`, the “activity change, negative = inhibition” value is reported as 8.9%.
In the case of `Cc1cc2cc3c(C)cc(=O)oc3c(C)c2o1`, the “activity change, negative = inhibition” value is reported as -8.45%.
In the case of `COc1cc(OC)c(C(=O)CCCN2CCCC2)c(OC)c1`, the “activity change, negative = inhibition” value is reported as 9.8%.
For `COCCCN1CCC(NC(=O)c2cc(Cl)c(N)c3c2OCC3)CC1`, the “activity change, negative = inhibition” value was -1.13%.
For `COc1cc2c(N3CCN(C(=O)Nc4ccc(OC(C)C)cc4)CC3)ncnc2cc1OCCCN1CCCCC1`, the “activity change, negative = inhibition” value was 15.2%.
In the case of `CC(C)C[C@H](NC(=O)[C@H](Cc1ccccc1)NC(=O)c1cnccn1)B(O)O`, the “activity change, negative = inhibition” value is reported as 8.81%.
With `Nc1cc(C(Cl)=C(Cl)Cl)c(S(N)(=O)=O)cc1S(N)(=O)=O` the “activity change, negative = inhibition” value was 0.216%.
For `CCC1=C(C)CN(C(=O)NCCc2ccc(S(=O)(=O)NC(=O)NC3CCC(C)CC3)cc2)C1=O` (configuration not stated), the “activity change, negative = inhibition” value was -17.3%.
In the case of `c1ccc2[nH]c(-c3cscn3)nc2c1`, the “activity change, negative = inhibition” value is reported as -1.61%.
In the case of `CCN(CC)CCOc1ccc(Cc2ccccc2)cc1`, the “activity change, negative = inhibition” value is reported as 5.49%.
For `CC(C)[C@H](N)C(=O)OCCOCn1cnc2c(=O)[nH]c(N)nc21`, the “activity change, negative = inhibition” value was 2.65%.
For `CC(S)C(=O)NCC(=O)O` (configuration not stated), the “activity change, negative = inhibition” value was 3.05%.
In the case of `CCCCN(CCCC)CCC(O)c1cc2c(Cl)cc(Cl)cc2c2cc(C(F)(F)F)ccc12` (configuration not stated), the “activity change, negative = inhibition” value is reported as 43.8%.
With `O=C(NOCC1CC1)c1ccc(F)c(F)c1Nc1ccc(I)cc1Cl` the “activity change, negative = inhibition” value was -17.1%.
With `CC(C)CC(=O)N[C@H](C(=O)N[C@H](C(=O)N[C@@H](CC(C)C)[C@@H](O)CC(=O)N[C@@H](C)C(=O)N[C@@H](CC(C)C)[C@@H](O)CC(=O)O)C(C)C)C(C)C` (Isovaleryl-VV[Sta]A[Sta]-OH) the “activity change, negative = inhibition” value was 7.17%.
In the case of `Cc1ccc(C)c(OCCCC(C)(C)C(=O)O)c1`, the “activity change, negative = inhibition” value is reported as 2.28%.
For `CN(C)c1ccc(O)c2c1C[C@H]1C[C@H]3[C@H](N(C)C)C(=O)C(C(N)=O)=C(O)[C@@]3(O)C(=O)C1=C2O`, the “activity change, negative = inhibition” value was -9.39%.
With `CCc1nc(N)nc(N)c1-c1ccc(Cl)cc1` the “activity change, negative = inhibition” value was -0.0411%.
In the case of `Cc1ncc([N+](=O)[O-])n1CC(C)O` (configuration not stated), the “activity change, negative = inhibition” value is reported as 7.26%.
In the case of `CCCCC(CC)COC(=O)C(C#N)=C(c1ccccc1)c1ccccc1` (configuration not stated), the “activity change, negative = inhibition” value is reported as 26%.
In the case of `CC1=C(C)C(=O)C(C(CCCCCC(=O)O)c2ccccc2)=C(C)C1=O` (configuration not stated), the “activity change, negative = inhibition” value is reported as -14.5%.
In the case of `Cc1cc2c(s1)Nc1ccccc1N=C2N1CCN(C)CC1`, the “activity change, negative = inhibition” value is reported as -8.6%.

Tested on: not listed separately
Assay: Validation qHTS assay for inhibitors of Activation Induced Cytidine Deaminase (AID): UDG Counterscreen signal (AID 1347427); also: 0% is about no effect
Details: biochemical UDG counterscreen, fluorescence signal; series mostly up to 115 µM; activity, negative = inhibition: at the top concentration
Procedure, shortened: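 Counterscreen read of UDG activity (2 U/mL, 4/3x) in the FRET deamination format with AID (1 uM, 4/3x), DJC20/DJC23 substrates (250 nM, 4x), 4 h at room temperature. NaOH stop, fluorescence at 560 ex/665 em.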
For `CCOC(=O)C(C)Oc1cccc2c(=O)n(CC(=O)Nc3ccc4c(c3)OCCO4)ccc12` (configuration not stated), the “activity, negative = inhibition” value was 13.5%.
In the case of `Nc1ccn([C@@H]2O[C@H](CO)[C@@H](O)C2O)c(=O)n1` (some centres not stated), the “activity, negative = inhibition” value is reported as -3.43%.
In the case of `Nc1nc(N)c(N=O)c(OCC2CCCCC2)n1`, the “activity, negative = inhibition” value is reported as 5.52%.
In the case of `O=c1c(O)c(-c2cc(O)c(O)c(O)c2)oc2cc(O)cc(O)c12`, the “activity, negative = inhibition” value is reported as -10.4%.
For `COc1ccccc1N1CCN(CCN(C(=O)C2CCCCC2)c2ccccn2)CC1`, the “activity, negative = inhibition” value was 7.59%.
With `COc1cc2c(cc1OC)C1CC(=O)C(CC(C)C)CN1CC2` (configuration not stated) the “activity, negative = inhibition” value was 12.5%.
In the case of `Oc1ccc(-c2nc(-c3ccc(F)cc3)c(-c3ccncc3)[nH]2)cc1`, the “activity, negative = inhibition” value is reported as 6.15%.
In the case of `Nc1nc(OCc2ccccc2)c2[nH]cnc2n1`, the “activity, negative = inhibition” value is reported as 5.03%.
In the case of `CC(=O)N1CCN(c2ccc(OC[C@H]3CO[C@](Cn4ccnc4)(c4ccc(Cl)cc4Cl)O3)cc2)CC1`, the “activity, negative = inhibition” value is reported as 10.8%.
In the case of `O=Nc1c(-c2c(O)[nH]c3cc(Br)ccc23)[nH]c2ccccc12`, the “activity, negative = inhibition” value is reported as -0.717%.
For `C[C@@H](N)C1CCC(C(=O)Nc2ccncc2)CC1` (some centres not stated), the “activity, negative = inhibition” value was 14.4%.
With `Cc1cc(O)c2c(c1)C(=O)c1cc(O)cc(O)c1C2=O` the “activity, negative = inhibition” value was -6.85%.
With `CC(=O)O[C@H]1C(=O)[C@@]2(C)C([C@H](OC(=O)c3ccccc3)[C@]3(O)C[C@H](OC(=O)[C@H](O)[C@@H](NC(=O)c4ccccc4)c4ccccc4)C(C)=C1C3(C)C)[C@]1(OC(C)=O)CO[C@@H]1C[C@@H]2O` (some centres not stated) the “activity, negative = inhibition” value was 7.53%.
In the case of `O=C1c2c(O)cc(O)cc2OC(c2ccc(O)c(O)c2)C1O` (configuration not stated), the “activity, negative = inhibition” value is reported as -7.92%.
For `O=c1c(O)c(-c2ccc(O)cc2O)oc2cc(O)cc(O)c12`, the “activity, negative = inhibition” value was 6.85%.

Biological target: Single-stranded DNA cytosine deaminase (Homo sapiens) (UniProt Q9GZX7)
Sequence (Q9GZX7 whole entry, looked up): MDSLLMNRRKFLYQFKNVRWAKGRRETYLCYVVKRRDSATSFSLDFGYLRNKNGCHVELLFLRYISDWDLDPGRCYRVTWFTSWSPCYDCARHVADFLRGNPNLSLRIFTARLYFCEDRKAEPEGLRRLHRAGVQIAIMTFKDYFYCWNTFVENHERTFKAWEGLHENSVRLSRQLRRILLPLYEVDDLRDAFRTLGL
Assay: Validation qHTS assay for inhibitors of Activation Induced Cytidine Deaminase (AID): AID signal (AID 1347429); also: % is scaled to controls: 0 for no effect and ±100 for the full control effect
Details: Recombinant AID, FRET ssDNA deamination with UDG, fluorescence; series mostly up to 115 µM; activity change, negative = inhibition: at the top concentration
Procedure, shortened: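 Fluorescence at 540 nm excitation and 590 nm emission reports ssDNA cytosine deamination by AID, with UDG in the same well. Compound-treated reactions ran 4 hr at room temperature with DJC20/DJC23 substrate, followed by 30 min NaOH treatment.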
With `CCOC(=O)C(C)Oc1cccc2c(=O)n(CC(=O)Nc3ccc4c(c3)OCCO4)ccc12` (configuration not stated) the “activity change, negative = inhibition” value was 22.3%.
In the case of `Nc1ccn([C@@H]2O[C@H](CO)[C@@H](O)C2O)c(=O)n1` (some centres not stated), the “activity change, negative = inhibition” value is reported as 0.587%.
With `Nc1nc(N)c(N=O)c(OCC2CCCCC2)n1` the “activity change, negative = inhibition” value was 11.7%.
In the case of `O=c1c(O)c(-c2cc(O)c(O)c(O)c2)oc2cc(O)cc(O)c12`, the “activity change, negative = inhibition” value is reported as 24.1%.
With `COc1ccccc1N1CCN(CCN(C(=O)C2CCCCC2)c2ccccn2)CC1` the “activity change, negative = inhibition” value was 21.2%.
For `COc1cc2c(cc1OC)C1CC(=O)C(CC(C)C)CN1CC2` (configuration not stated), the “activity change, negative = inhibition” value was 34.7%.
In the case of `Oc1ccc(-c2nc(-c3ccc(F)cc3)c(-c3ccncc3)[nH]2)cc1`, the “activity change, negative = inhibition” value is reported as 11.3%.
For `Nc1nc(OCc2ccccc2)c2[nH]cnc2n1`, the “activity change, negative = inhibition” value was 8.64%.
In the case of `CC(=O)N1CCN(c2ccc(OC[C@H]3CO[C@](Cn4ccnc4)(c4ccc(Cl)cc4Cl)O3)cc2)CC1`, the “activity change, negative = inhibition” value is reported as 10.2%.
In the case of `O=Nc1c(-c2c(O)[nH]c3cc(Br)ccc23)[nH]c2ccccc12`, the “activity change, negative = inhibition” value is reported as 97.3%.
For `C[C@@H](N)C1CCC(C(=O)Nc2ccncc2)CC1` (some centres not stated), the “activity change, negative = inhibition” value was 10.5%.
With `Cc1cc(O)c2c(c1)C(=O)c1cc(O)cc(O)c1C2=O` the “activity change, negative = inhibition” value was 148%.
For `CC(=O)O[C@H]1C(=O)[C@@]2(C)C([C@H](OC(=O)c3ccccc3)[C@]3(O)C[C@H](OC(=O)[C@H](O)[C@@H](NC(=O)c4ccccc4)c4ccccc4)C(C)=C1C3(C)C)[C@]1(OC(C)=O)CO[C@@H]1C[C@@H]2O` (some centres not stated), the “activity change, negative = inhibition” value was 13.4%.
In the case of `O=C1c2c(O)cc(O)cc2OC(c2ccc(O)c(O)c2)C1O` (configuration not stated), the “activity change, negative = inhibition” value is reported as 20.6%.
For `O=c1c(O)c(-c2ccc(O)cc2O)oc2cc(O)cc(O)c12`, the “activity change, negative = inhibition” value was 18.6%.
